Pf growth 48h: Primary qHTS for delayed death inhibitors of the malarial parasite plastid, 48 hour incubation; P. falciparum luciferase growth in erythrocytes, 48 h; 5.9% of 310,000 active; Potency, µM (series often up to 28.7 µM), actives largely listed as inhibitors; AID 504832, 2011
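Read-out is firefly luciferase luminescence from an integrated reporter in P. falciparum, so falling signal marks reduced parasite growth. Infected erythrocytes were at 2% hematocrit and 0.1% parasitemia (final) in Albumax-supplemented RPMI 1640.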
HCMV antiviral: qHTS Assay for inhibitors of the human cytomegalovirus (HCMV); HFF cells, HCMV-luciferase reporter, 72 h; hits give low values; activity change, negative = inhibition, % at 57.5 µM; 4.5% of 410,000 active; AID 1259415, 2018; in the data active means activity change below about -60%; inconclusive means no clear call, values can overlap the other calls; inactive means above about -39%
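Human foreskin fibroblasts infected with luciferase-reporter HCMV at MOI 1 PFU/cell, compounds at two doses. Luciferase measured 72 h post infection; normalized to buffer-only basal and Salinomycin (10uM) controls.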
Shiga toxin inh: A qHTS for Small Molecule Inhibitors of Shiga Toxin; Vero cells, Shiga toxin protein synthesis inhibition reporter; inhibition, % at 38.7 µM; 9.2% of 290,000 active; AID 2315, 2010; in the data active means inhibition mostly above about 28%, no sharp cut-off; inactive means mostly below about 43%
CHX counter: Cycloheximide Counterscreen for Small Molecule Inhibitors of Shiga Toxin; cell reporter, cycloheximide protein synthesis inhibition counterscreen; 12% of 300,000 active; max response, %; in the data active means max response mostly above about 13%, no sharp cut-off; inactive means mostly below about 14%; further: read at 38.3 µM for the half of the compounds with a filed dose
Pf growth 96h: Primary qHTS for delayed death inhibitors of the malarial parasite plastid, 96 hour incubation | 6.9% of 320,000 active | AID 504834, 2011 | Potency, µM (highest dose often 28.7 µM), actives largely listed as inhibitors | P. falciparum luciferase reporter growth, 96 h
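Readout is luminescence from an integrated firefly luciferase in P. falciparum. Red cells, 2% hematocrit and 0.05% parasitemia final, were cultured with compound through two parasite generations (96 hours) at 37 C, 5% CO2.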
Of the large screens only hits and unclear results are named; the others gave an inactive call; ! = repeats disagree. This is a sample that favours compounds with a hit; in the whole collection about 20% have one here. Unless noted, the call rests on the fitted dose curve; in most records, active means well fitted inhibition curve with a large enough effect; inconclusive means small, poorly fitted or top-dose-only effect, or another doubt; inactive means no such curve, though single readings can be large or run the other way.

O=C(C1CCN(S(=O)(=O)c2cc(Cl)ccc2Cl)CC1)N1CCCC1	Pf growth 48h inconclusive
CCN(CC)S(=O)(=O)c1ccc(N2CCOCC2)c(NC(=O)C2CCCC2)c1	Pf growth 48h inconclusive, Pf growth 96h 12µM
O=C(/C=C/c1ccccc1)Nc1cccc(C(=O)NCCCc2ccccc2)c1	none (no result: Pf growth 48h, Shiga toxin inh, CHX counter, Pf growth 96h)
C/C(=N\NC(=O)C(=O)Nc1cccc(C(F)(F)F)c1)c1ccc(Cl)s1	none
CCOC(=O)N1CC(C)N(CC(O)CN2CCOCC2)CC1C (centres undefined)	HCMV antiviral -88 (no result: Pf growth 48h, Shiga toxin inh, CHX counter, Pf growth 96h)
COc1ccccc1/C=C/c1nc(S(=O)(=O)c2ccccc2)c(NCCN(C)C)o1	Pf growth 48h inconclusive
N/C(CS(=O)(=O)c1ccccn1)=N\OC(=O)c1ccc(Cl)cc1	CHX counter 26.4
Cc1cnc(C(=O)OC(C(=O)c2ccccc2)c2ccccc2)cn1 (centres undefined)	Pf growth 96h inconclusive (no result: Shiga toxin inh, CHX counter)
CC(C(=O)NCc1ccc2c(c1)OCO2)N1c2cccc3cccc(c23)S1(=O)=O (centres undefined)	Pf growth 48h inconclusive
COC(=O)c1ccccc1NC(=O)COC(=O)c1ccccc1N=Nc1ccc(N(C)C)cc1	Pf growth 48h inconclusive, Pf growth 96h 9.28µM
O=C(CN1c2cccc3cccc(c23)S1(=O)=O)NCc1ccc2c(c1)OCO2	Pf growth 48h inconclusive, Pf growth 96h inconclusive
CCOc1ccc(-c2nc(CSCC(=O)NCC3CCCO3)c(C)o2)cc1 (centres undefined)	Pf growth 96h 13µM
CN(CCOc1ccc(-c2ccn(S(=O)(=O)c3ccc(Cl)cc3)n2)cc1)c1ccccn1	Pf growth 48h 10µM, Pf growth 96h 10µM
Cc1ccc(CNC(=O)CN2C(=O)COc3ccc(S(=O)(=O)Nc4ccccc4)cc32)cc1	none (no result: Pf growth 48h, Shiga toxin inh, CHX counter, Pf growth 96h)
CC(C)Cc1ccc(CN2CCCC(NC(=O)c3cnc4ccccn4c3=O)C2)cc1 (centres undefined)	none (no result: Pf growth 48h, Shiga toxin inh, CHX counter, Pf growth 96h)
O=C(NCCc1ccccc1)C1CC(=O)N(C2CCCCC2)C1 (centres undefined)	Pf growth 96h 5.9µM
O=S(=O)(c1ccccc1)C1Cc2ccccc2C1Cl (centres undefined)	none (no result: Pf growth 48h, Shiga toxin inh, CHX counter, Pf growth 96h)
CN(Cc1ccccc1)C(=O)c1ccc2c(c1)NC(=O)C(N1CCOCC1)S2 (centres undefined)	none
Cc1sc2ncnc(SCC(=O)N(C)C3CCS(=O)(=O)C3)c2c1C (centres undefined)	none
COC(=O)[C@H](C)NC(=O)NCc1ccccc1	none
Cc1cc(Oc2ccc3c(-c4ccccn4)noc3n2)ccc1F	none (no result: Pf growth 48h, Shiga toxin inh, CHX counter, Pf growth 96h)
O=C(c1cc(COc2ccc(F)cc2F)on1)N1CCN(C2CCCC2)C(=O)C1	Pf growth 48h 8.3µM
O=C(NC(Cc1c[nH]c2ccccc12)C(=O)Nc1ccc(OC(F)(F)F)cc1)c1cccs1 (centres undefined)	HCMV antiviral -97.0, Pf growth 96h inconclusive
CCN(CC)S(=O)(=O)c1cc(C(=O)Nc2ccc(Cl)cn2)ccc1C	Shiga toxin inh 79, CHX counter 33 (no result: Pf growth 96h)
Cc1ccc(C(=O)NC(NC(=O)c2ccc(C)cc2)c2cccc([N+](=O)[O-])c2)cc1	Pf growth 48h inconclusive, HCMV antiviral -60, Pf growth 96h inconclusive
CCC(=O)Nc1nnc(CSCc2ccccc2)s1	none
Cc1ccc2[nH]c(=O)c(CN(Cc3ccccc3)C(=S)NCCCN(C)C)cc2c1	Shiga toxin inh 48.0, CHX counter 26.1, Pf growth 96h inconclusive
N#CCCN(Cc1ccccc1)C(CCc1ccccc1)C(=O)NC1CCCCC1 (centres undefined)	none (no result: Pf growth 48h, Shiga toxin inh, CHX counter, Pf growth 96h)
COC(=O)c1ccc(OCc2cc(=O)n3ccsc3n2)cc1	Shiga toxin inh 141.8, CHX counter 49.4
CCOc1ccc(C2=C/C(=C/c3cccnc3)C(=O)O2)cc1	Pf growth 96h inconclusive
O=C(CNC(=O)c1ccccn1)N=Nc1c(O)[nH]c2ccccc12	Pf growth 48h inconclusive, Shiga toxin inh 47.1
CS(=O)(=O)N(CC(=O)Nc1ccc2c(c1)OCCO2)Cc1ccc(Cl)cc1	Shiga toxin inh 33, CHX counter 22 (no result: Pf growth 96h)
CC(NS(=O)(=O)c1cccc(C(=O)NCc2ccncc2)c1)c1ccccc1 (centres undefined)	HCMV antiviral -99.6 (no result: Shiga toxin inh, CHX counter)
CCN(CC)CCn1c(NCc2nc3ccccc3n2Cc2ccccc2)nc2ccccc21	Pf growth 96h 3.7µM (no result: Pf growth 48h)
COc1ccc(NC(=O)c2ccc3nc(C)sc3c2)cc1	Shiga toxin inh 129, CHX counter 64, Pf growth 96h inconclusive
CCN1CCCC1CNCC(O)COc1ccc(C(C)(C)C)cc1C (centres undefined)	Pf growth 48h 10µM, HCMV antiviral inconclusive, Pf growth 96h 12µM
COc1ccc(-c2csc(CCn3nc(C)cc3C)n2)cc1	CHX counter 20
O=S(=O)(NCCSc1nnc(-c2ccco2)n1-c1ccccc1)c1ccccc1	Pf growth 48h inconclusive, HCMV antiviral inconclusive

Compound activity deposited in PubChem BioAssay by National Center for Advancing Translational Sciences (NCATS).
